# How the values were obtained:
# [1] = target: T1, Aspartate--tRNA(Asp/Asn) ligase (Mycobacterium tuberculosis (strain ATCC 25618 / H37Rv)) (UniProt P9WFW3); experiment: Assay for Asp RNA synthetase-1 from Mycobacterium tuberculosis; type: functional; set-up: scale not given: direction of the effect not stated beside the values; details: 30 µM; also: in the data most compounds retested in dose-response had high values
# T1 sequence (whole entry): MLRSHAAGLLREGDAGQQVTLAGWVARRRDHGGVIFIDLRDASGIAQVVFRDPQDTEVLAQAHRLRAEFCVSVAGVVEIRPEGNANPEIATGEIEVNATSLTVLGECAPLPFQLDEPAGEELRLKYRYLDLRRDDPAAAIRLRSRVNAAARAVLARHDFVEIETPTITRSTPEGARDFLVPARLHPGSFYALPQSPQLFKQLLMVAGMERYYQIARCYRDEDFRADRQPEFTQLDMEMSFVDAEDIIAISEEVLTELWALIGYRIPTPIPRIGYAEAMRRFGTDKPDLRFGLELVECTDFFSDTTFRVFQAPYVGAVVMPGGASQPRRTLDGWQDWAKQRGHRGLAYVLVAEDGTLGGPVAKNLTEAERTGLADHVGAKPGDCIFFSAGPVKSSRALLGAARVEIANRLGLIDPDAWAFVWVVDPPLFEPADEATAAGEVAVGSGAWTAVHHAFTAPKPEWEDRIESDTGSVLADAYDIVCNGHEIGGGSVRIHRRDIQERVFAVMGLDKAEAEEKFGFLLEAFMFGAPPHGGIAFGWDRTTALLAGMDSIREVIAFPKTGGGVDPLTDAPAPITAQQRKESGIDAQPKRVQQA
# [2] = target: Shiga toxin 2 (Escherichia coli O157:H7) (UniProt P09385+P09386); experiment: E. coli 0.157:H7 Shiga Toxin SOP - stx2 screening assay; type: functional; set-up: scale not given: direction of the effect not stated beside the values; details: 30 µM
compound,measurement,setting,value
CCC(NC(=O)CC(F)(F)F)c1ccccc1OCC(=O)N1CCCC1 (configuration not stated),Percent Effect,[1],0.767%
same,Percent Effect,[2],-16.8%
Cn1cc(CNC2CCCN(Cc3noc(C4CC4)n3)C2)cn1 (configuration not stated),Percent Effect,[1],-1.26%
same,Percent Effect,[2],24.8%
COc1ccccc1[C@@H]1CN(Cc2cc(C(C)(C)C)[nH]n2)C[C@H]1C(=O)O,Percent Effect,[1],1.28%
same,Percent Effect,[2],-6.54%
Cc1nn(C)cc1CN1CCC(C2Nc3ccccc3S(=O)(=O)N2)CC1 (configuration not stated),Percent Effect,[1],-0.223%
same,Percent Effect,[2],14.6%
c1ccc(C2CCN(c3cncc(-n4cccn4)n3)CC2)cc1,Percent Effect,[1],-0.999%
same,Percent Effect,[2],-5.12%
CC[C@H](C)[C@H](NC(=O)Cc1csc(-c2cccc(Cl)c2)n1)C(=O)O,Percent Effect,[1],4.59%
same,Percent Effect,[2],-17.1%
O=C(CCN1CCCC1c1cccs1)N1CCc2sccc2C1 (configuration not stated),Percent Effect,[1],-0.954%
same,Percent Effect,[2],1.91%
CCc1nc(CN2CCCN(C(=O)c3cnc[nH]3)CC2)cs1,Percent Effect,[1],-2.77%
same,Percent Effect,[2],-5.89%
CC(CN1CCOCC1)NCC1CCN(c2cnn(C)c(=O)c2)CC1 (configuration not stated),Percent Effect,[1],2.84%
same,Percent Effect,[2],-6.71%
Cc1csc(CNC(=O)NCC(O)c2cccc(Cl)c2)n1 (configuration not stated),Percent Effect,[1],3.71%
same,Percent Effect,[2],-10.8%
C[C@@H]1CN(C(=O)c2cnc(C3CC3)nc2)CC[C@@]1(O)C1CCOCC1,Percent Effect,[1],1.53%
same,Percent Effect,[2],0.847%
Cc1cc(Nc2nc(C)cs2)nc(C2CCCCN2CCO)n1 (configuration not stated),Percent Effect,[1],0.7%
same,Percent Effect,[2],-34.2%
O=C(Cc1ccsc1)N1CCC(n2nc(-c3ccco3)ccc2=O)CC1,Percent Effect,[1],-0.938%
same,Percent Effect,[2],18.8%
O=C(c1ccc(N2CCCC2)nn1)N1CCCC(n2cccn2)C1 (configuration not stated),Percent Effect,[1],3.23%
same,Percent Effect,[2],23.7%
CCn1c(C)nnc1CN(C)C1CCN(CCCOC)C1 (configuration not stated),Percent Effect,[1],1.79%
same,Percent Effect,[2],7.8%
Cc1cnc(CN(C)C2CCN(CC(=O)Nc3c(C)n[nH]c3C)C2)o1 (configuration not stated),Percent Effect,[1],-2.74%
same,Percent Effect,[2],-14.3%

# — ChEMBL document CHEMBL3988442, “University of Dundee, Small-Polar-MMV Screening Library” (2021)
